From PubChem BioAssay
HT1080NT lethal: kills 2HG-producing HT-1080-NT fibrosarcoma cells; Potency, µM (highest dose often 46.1 µM), inactives show at the highest dose activity, negative = less viability, usual class: cytotoxic; actives 1.6% (n = 360,000); HT-1080-NT fibrosarcoma viability, CellTiter-Glo ATP luminescence, 48 h;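 also: NT is the 2HG producing partner of a matched IDH1 knockdown line; potency is read from the fitted curve at half-maximal effect; 0% = DMSO-treated cells and -100% = media-only wells without cells; nearly all actives have a fitted effect of over 55% in size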
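Compounds were tested in concentration-response format on HT-1080-NT cells for 48 hours at 37 degrees C. Cell viability came from CellTiter-Glo luminescence; curves were classified by r2, response magnitude and activity.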
DT40 TDP1 CPT: DT40-hTDP1 cell growth loss with CPT | chicken DT40 Tdp1-/-;hTDP1 cells + 20 nM CPT, ATP luminescence, 48 h | Potency, µM (series often up to 46.2 µM), without a hit: at the top dose activity change, negative = growth inhibition, actives largely listed as inhibitors | actives 12% (n = 420,000) | AID 686979; also: potency is read from the fitted curve at half-maximal effect; nearly all actives have a fitted effect of over 55% in size
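Chicken DT40 Tdp1-/- cells complemented with human TDP1, 400 cells/well, exposed to compounds plus 20 nM camptothecin for at least 48 h at 37 C; viability read as ATP content by CellTiter-Glo luminescence.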
IL-1B inflam inh: inflammasome signaling inhibition, IL-1 beta readout; THP-1 LPS/ATP IL-1B secretion, AlphaLISA, 16 h; hits give low values; activity change, % at 57.5 µM; actives 4.7% (n = 360,000); in the data active = activity change below about -50%; inconclusive = mostly about -30% to -49%
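Secreted IL-1B measured by AlphaLISA bead assay after 16 h compound exposure of THP-1 cells; compounds (final up to 57.5 uM) added 1 h before LPS (250 ng/mL) and ATP (1.25 mM) stimulation; lower signal means less secretion.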
TDP1 cell noCPT: qHTS for Inhibitors of human tyrosyl-DNA phosphodiesterase 1 (TDP1): qHTS in cells in absence of CPT; DT40 Tdp1-/- hTDP1 cells, no CPT, ATP luminescence, 48 h; Potency, µM (top dose mostly 46.2 µM), without a hit: at the highest dose activity change, negative = growth inhibition, most hits filed as inhibitors; actives 15% (n = 420,000); AID 686978, 2013; also: potency is read from the fitted curve at half-maximal effect; nearly all actives have a fitted effect of over 55% in size
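DT40 Tdp1-/-;hTDP1 cells, no CPT (DMSO vehicle only), 400 cells/well; compounds pin-transferred; ≥48 hr, 37 °C; CellTiter-Glo 30 min RT dark, luminescence read.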
HT1080 IDH1KD tx: HT-1080 IDH1 knockdown cell toxicity (counter line); Potency, µM (top dose mostly 46.1 µM), for inactives: at the top dose activity, negative = toxicity, hits mostly cytotoxic; actives 2% (n = 360,000); HT-1080 IDH1 knockdown viability, ATP luminescence, 48 h;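 also: potency is read from the fitted curve at half-maximal effect; 0% = DMSO wells and -100% = cell-free medium wells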
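Luminescent ATP read-out (CellTiter-Glo, 10 min at room temperature) after 48 h compound exposure at 37 °C gave viability of IDH1-knockdown HT-1080 cells. Activity was normalised to DMSO and cell-free wells, then fitted as concentration-response curves.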
ALOX12 inh: blocks human arachidonate 12S-lipoxygenase. P18054. purified 12hLO, xylenol orange hydroperoxide absorbance. Potency, µM (highest dose often 108 µM), inactives show top-dose activity change, negative = inhibition, most hits filed as inhibitors. actives 1.1% (n = 580,000). AID 1671190; also: potency is read from the fitted curve at half-maximal effect
Target sequence (P18054 whole entry, looked up): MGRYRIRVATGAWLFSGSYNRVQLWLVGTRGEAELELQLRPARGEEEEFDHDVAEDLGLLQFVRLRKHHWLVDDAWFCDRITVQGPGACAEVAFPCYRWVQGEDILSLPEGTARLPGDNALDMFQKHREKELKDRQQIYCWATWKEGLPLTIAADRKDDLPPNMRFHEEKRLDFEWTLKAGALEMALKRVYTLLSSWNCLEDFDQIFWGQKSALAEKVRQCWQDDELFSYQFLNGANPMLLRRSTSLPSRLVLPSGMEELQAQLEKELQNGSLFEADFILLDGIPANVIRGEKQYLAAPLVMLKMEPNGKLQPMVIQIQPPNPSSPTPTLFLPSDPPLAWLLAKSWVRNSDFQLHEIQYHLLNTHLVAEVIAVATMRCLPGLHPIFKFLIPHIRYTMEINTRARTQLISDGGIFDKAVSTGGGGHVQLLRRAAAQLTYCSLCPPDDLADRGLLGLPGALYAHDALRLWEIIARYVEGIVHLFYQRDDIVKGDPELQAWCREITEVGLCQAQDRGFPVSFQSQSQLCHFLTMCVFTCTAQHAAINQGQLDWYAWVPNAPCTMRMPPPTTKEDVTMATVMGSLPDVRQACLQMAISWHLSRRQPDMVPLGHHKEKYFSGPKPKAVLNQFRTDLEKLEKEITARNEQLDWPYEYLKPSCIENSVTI
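Hydroperoxide product was detected by ferrous iron/xylenol orange as the 573 to 405 nm absorbance ratio. Arachidonic acid at 40 uM (final) was turned over for 30 min at room temperature by 150 nM human 12hLO, pH 7.0 Hepes buffer, after 15 min compound preincubation.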
An asterisk follows results filed as active; i = inactive; ? = inconclusive; . = no result shown; ! = not active in a repeat; [ ] = another dose, or the depositor's remark. Shown is part of a subset that was picked to be rich in hits. Unless noted, calls follow the shape of the dose curve; as a rule, active = well fitted curve in the direction sought with a large enough effect; inconclusive = small, poorly fitted or top-dose-only effect, or another doubt; inactive = no such curve, though single readings can be large; an effect the other way counts as inactive or inconclusive. Unless noted, % is scaled to controls: 0 for no effect and ±100 for the full control effect.

SMILES | HT1080NT lethal | DT40 TDP1 CPT | IL-1B inflam inh | TDP1 cell noCPT | HT1080 IDH1KD tx | ALOX12 inh
COc1ccc(C(c2nnnn2-c2c(C)cccc2C)N2CCC(n3c(=O)[nH]c4ccccc43)CC2)cc1 (configuration not stated) | ? | 8.2µM* | -92* | 9.2µM* | ? | -19%
CC(=O)c1ccc2c(c1)OCO2 | 4% | 33% | 15 | -1% | 4% | ?
CCCCOP(=O)(OCCCC)C(O)c1ccc(Br)cc1 (configuration not stated) | 6% | 23µM* | -4 | 18µM* | 12% | 3%
Cc1c(N=Nc2c(O)n(Cc3ccccc3)c(=O)[nH]c2=O)c(=O)n(-c2ccccc2)n1C | -14% | 16µM* | 21 | 12µM* | ? | 3%
O=P(Oc1ccccc1)(Oc1ccccc1)C(O)c1ccccc1 (configuration not stated) | 12% | -20% | 8 | 0% | 9% | 9%
c1cc2c(cc1[C@H]1OC[C@H]3[C@H]1CO[C@H]3c1ccc3c(c1)OCO3)OCO2 | . | . | . | . | . | -24%[57.4 µM]
COc1ccccc1-n1c(/C=C/c2ccccc2)nc2ccccc2c1=O | . | ? | . | 26µM* | . | -1%
Cc1ccc(-c2nnc(Nc3ccc(Br)cc3)c3ccccc23)cc1S(=O)(=O)NCc1nc2ccccc2[nH]1 | . | ? | . | 23µM* | . | -13%
O=C(c1cn(Cc2ccccc2)c2ccccc12)N1CCC(C(=O)N2CCCCC2)CC1 | . | . | . | . | . | 39%
O=C1CS(=O)C2(CCNCC2)N1C1CCCC1 (configuration not stated) | . | . | . | . | . | 9%
Cc1ccc(-c2cc(-c3ccc(C)cc3)[n+](-c3ccccc3)c(-c3ccc(C)cc3)c2)cc1 | 5.2µM* | 0.52µM* | -99* | 0.37µM* | 7.3µM* | .
COc1ccc(Cl)cc1NC(=O)c1sc2nc3c(cc2c1N)N1CCC3CC1 | . | 1% | . | -24% | . | ?
CC(C)(C)CN1CCC2(COc3ccncc3S(=O)(=O)N2)C1 (configuration not stated) | . | . | . | . | . | 7%[6.33 µM]
Clc1cccc(N2Cc3cc(N4CCOCC4)ccc3-n3nncc3C2)c1 | -29% | 18µM* | 0 | ? | ? | -25%
CCCN1[C@@H]2c3cccc(=O)n3C[C@H]1[C@H](CO)[C@H]2C(=O)OC | . | . | . | . | . | 0%
CN(C)C(=O)C(CCN1CCC(O)(c2ccc(Cl)cc2)CC1)(c1ccccc1)c1ccccc1 | 18µM* | 8.2µM* | -59* | 5.2µM*! | 8.2µM* | ?
O=c1c2ccccc2nc(/C=C/c2ccccc2)n1-c1ccccc1O | -23% | -11% | . | 23µM* | -28% | 0%
CC(C)NC(=O)NC[C@H]1C[C@@H]2CCN1C[C@@H]2CN(C)c1ccccc1 | . | . | . | . | . | 42%[176 µM]
O=C(NCc1ccc(F)cc1)[C@H]1CN2CCC1C[C@@H]2Cn1cc(C2(O)CCCCC2)nn1 (some centres not stated) | . | . | . | . | . | 11%
c1ccc(CN2Cc3ccccc3-n3nncc3C2)cc1 | -2% | -5% | 13 | ? | -3% | 5%
Cc1ccc2c(c1)C1CN(C)CCC1N2C(=O)c1cccs1 (configuration not stated) | 3% | 19% | -8 | -1% | -1% | 0%
Cn1cnc([N+](=O)[O-])c1Sc1ccc([N+](=O)[O-])cc1 | 16µM* | 3.7µM* | -101* | 5.2µM* | 21µM* | ?
O=c1c2ccccc2[se]c2ccccc12 | . | . | . | . | . | 10%
CN(C)Cc1ccccc1-c1ccc2n(c1=O)C[C@H]1C[C@@H]2CN(C(=O)c2cnccn2)C1 | . | . | . | . | . | -14%[176 µM]
COc1cccc(CN2CC=C(c3ccc(F)cc3)CC2)c1 | -10% | -1% | -8 | -9% | -20% | -11%
SMILES | HT1080NT lethal | DT40 TDP1 CPT | IL-1B inflam inh | TDP1 cell noCPT | HT1080 IDH1KD tx | ALOX12 inh
CC1CCN(CC(=O)c2cccc(C(F)(F)F)c2)CC1 | 4% | -12% | -6 | 4% | 3% | ?
O=c1[nH]c(=S)n(Cc2ccc(F)cc2)c(O)c1/C=N/N1CCCCCC1 | -3% | -24% | 10 | ? | -5% | 35µM*
Cc1cc(C)c(-c2csc(NC(=O)COC(=O)c3ccc4c(c3)OCO4)n2)c(C)c1 | 14% | ? | -5 | 26µM* | 9% | -6%
COc1ccccc1CNCCc1ccc(F)cc1 | -21% | ? | 0 | -21% | -22% | ?
COC(=O)C1=C(c2cc3ccccc3o2)C[C@@H]2CC[C@H]1N2C(=O)N1CCC(C)CC1 | -14% | 4.6µM* | -1 | 2.9µM* | -19% | -4%
CCOC(=O)c1cnc(N2CC2)nc1N | -2% | 0.46µM* | -8 | 0.92µM* | 7% | 11%
Cn1c(=O)oc2cc(S(=O)(=O)N3CCCC(C(=O)N4CCN(c5cccc(Cl)c5)CC4)C3)ccc21 (configuration not stated) | . | 9.2µM* | . | 8.2µM* | . | -7%
O=C1NC2(CN(CC3CC3)C2)Oc2ccccc21 | . | . | . | . | . | 31%[176 µM]
COc1cc2c(cc1OC)-c1c(OC)c(OC)c(OC)c3ccnc(c13)C2=O | 2% | 4.1µM* | ? | 3.7µM* | 2% | -10%
COc1ccc(-n2nnnc2C(C2CC2)N2CCC(n3c(=O)[nH]c4ccccc43)CC2)cc1 (configuration not stated) | ? | ? | ? | ? | ? | 0%
O=C1c2ccccc2C(=O)N1Cc1nc2ccccc2c(=O)n1-c1ccccn1 | 4% | -1% | 16 | -9% | 18% | -1%
Cc1nc(-c2cccs2)cc([C@H]2CN3CC[C@H]2C[C@@H]3COC(=O)Nc2ccc(C(C)C)cc2)n1 | . | . | . | . | . | 45µM*
Cc1ccc(C(C)C)c(OCCn2c(=O)oc3ccccc32)c1 | -3% | 29µM* | -3 | ? | -9% | 27%
